Only some compounds are listed: those with a hit (about 7.2% of all), similar ones and a draw of the others.
Tau filament bind: tau filament binding | P10636 | recombinant tau filaments, thioflavin S fluorescence, 15 h; filaments grown with octadecylsulfate alongside compound | Potency, µM (doses to about 57.1 µM), for the others: top-dose activity change, negative = inhibition | actives 2% (n = 71,000) | AID 596;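 also: % is scaled to controls: 0 for no effect and ±100 for the full control effect; actives lower thioflavin S fluorescence by blocking filaments or displacing dye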
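Assay mix: 1 uM His-tagged tau, 30 uM sodium octadecylsulfate, thioflavine S dye in HEPES/NaCl/DTT buffer. Compound is added prior to the inducer. Fluorescence after 15 h at 37 C.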
TSHR agonist: activates the human thyroid stimulating hormone receptor; HEK293-CNG-TSHR cells (CNG channel as cAMP sensor), membrane potential dye, cAMP; Potency, µM (series often up to 57.1 µM), for the others: at the highest dose activation, usual class: activators; P16473; actives 0.48% (n = 73,000); AID 926; active = well fitted activation curve with a large enough effect in the main read-out, with a control signal flat, not every such curve was filed as active; inconclusive = small, poorly fitted or top-dose-only effect, or a change in a side signal; inactive = no such curve, though single readings can be large or run the other way; % of control where 0% means no effect;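 also: the control signal comes from parental cells without the receptor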
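cAMP rise detected as CNG-channel membrane depolarization by fluorescent dye (emission 590 nm), 30 min after compound, following 60 min dye loading containing 100 uM RO 20-1724 at room temperature. Cells: TSHR/CNG HEK 293, with parental CNG HEK 293 as control.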
FLuc inh: inhibitors of firefly luciferase; purified firefly luciferase, luminescence, 8 min; Potency, µM (top dose mostly 57.1 µM), inactives show at the top dose activity change, negative = inhibition, actives largely listed as inhibitors; actives 2.2% (n = 72,000); also: % is scaled to controls: 0 for no effect and ±100 for the full control effect; nearly all actives have a fitted effect of over 40% in size
Target sequence (P08659 whole entry, looked up): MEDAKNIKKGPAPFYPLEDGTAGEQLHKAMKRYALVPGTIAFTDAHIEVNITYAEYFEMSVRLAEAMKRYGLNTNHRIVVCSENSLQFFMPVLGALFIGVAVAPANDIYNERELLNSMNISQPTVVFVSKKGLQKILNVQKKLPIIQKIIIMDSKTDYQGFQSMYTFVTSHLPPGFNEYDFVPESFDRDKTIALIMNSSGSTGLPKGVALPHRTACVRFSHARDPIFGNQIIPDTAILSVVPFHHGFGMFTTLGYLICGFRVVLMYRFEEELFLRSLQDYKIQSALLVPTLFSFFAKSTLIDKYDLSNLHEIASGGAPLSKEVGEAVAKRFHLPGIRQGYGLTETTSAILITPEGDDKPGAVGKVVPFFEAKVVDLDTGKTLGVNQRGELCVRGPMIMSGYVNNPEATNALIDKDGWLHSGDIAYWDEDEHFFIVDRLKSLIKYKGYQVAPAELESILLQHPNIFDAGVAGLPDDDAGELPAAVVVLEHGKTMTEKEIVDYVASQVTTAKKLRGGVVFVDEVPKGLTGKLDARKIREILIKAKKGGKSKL
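Compounds were tested as concentration series (qHTS) against purified P. pyralis luciferase with luciferin and 10 uM ATP in 50 mM imidazole pH 7.2, 50 mM KCl, 7 mM MgCl2, 0.01% Tween 20, 0.05% BSA. Luminescence was read after 8 min at ambient temperature.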
Bst PK mod: modulators of Bacillus stearothermophilus pyruvate kinase | purified pyruvate kinase, luminescence ATP production; ribose 5-phosphate activator present at AC10 | Potency, µM | actives 1.2% (n = 51,000) | AID 361; in the data active = potency below about 11 µM; inconclusive = mostly about 12 µM to 25 µM;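 the screen sought inhibitors and activators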;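 also: scaled between full activation by ribose 5 phosphate and full inhibition by luteolin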
HEK293 cAMP cs: counter-screen for TSHR agonists: cAMP increase in parental HEK293. parental HEK293 CNG cAMP sensor, membrane potential fluorescence. Potency, µM (highest dose often 57.1 µM), inactives show at the top dose activation, usual class: activators. actives 2.5% (n = 73,000); also: % of control where 0% means no effect; nearly all actives have a fitted effect of over 55% in size
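Parental HEK 293 cells stably expressing a cAMP-gated CNG channel were loaded with membrane potential dye containing 100 uM RO 20-1724 for 60 min. Compound added for 30 min; depolarization read as fluorescence intensity at 590 nm.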
ERK AVP inh: blocks ERK signaling stimulated by vasopressin | HEK293-V1b, vasopressin-stimulated pERK AlphaScreen | Potency, µM (series often up to 57.5 µM), for inactives: at the highest dose activity, negative = inhibition, actives largely listed as inhibitors | actives 0.99% (n = 72,000); also: % is scaled to controls: 0 for no effect and ±100 for the full control effect; nearly all actives have a fitted effect of over 55% in size
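Overnight-seeded V1b-HEK293 cells in 1% FBS got compound, then vasopressin (25 nM final, 5 min, 37C), then lysis buffer. AlphaScreen detection of phospho-ERK; activity normalized to basal and full-stimulation controls.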
* = called active by the depositor; i = inactive; ? = inconclusive; . = no result given; [ ] = remark or other dose. Unless noted, calls follow the shape of the dose curve; as a rule, active = well fitted curve in the direction sought with a large enough effect; inconclusive = small, poorly fitted or top-dose-only effect, or another doubt; inactive = no such curve, though single readings can be large; an effect the other way counts as inactive or inconclusive. Potency is read from the fitted curve at half-maximal effect.

SMILES | Tau filament bind | TSHR agonist | FLuc inh | Bst PK mod | HEK293 cAMP cs | ERK AVP inh
COCCNc1ncncc1-c1c(C)noc1C | 7.6% | ? | 0.3%[2.29 µM] | . | ? | -3.0%
COc1cc(CC(=O)N2CCc3ccccc32)cc(OC)c1OC | 0.2% | 14.9% | 1.7% | >57 | 7.5% | -2.3%
N#Cc1cc2c(nc1SCc1ccncc1)CCC2 | 6.31µM* | 35.7% | -4.1% | >57 | 10.3% | -18.3%
C=CCn1c(SCC(O)Cn2c3ccccc3c3ccccc32)nnc1-c1ccco1 (stereo not given) | 17.2% | ? | 1.5% | >57 | 25.1µM* | -1.9%
CCCOc1c(OC)cccc1C1CC(=O)Nc2cc3c(cc21)OCCO3 (stereo not given) | 14.6% | ? | -1.2% | >11.4 | 15.8µM* | -6.2%
CCCn1c(-c2ccc(F)cc2)nc2c(NCCCN(CCO)CCO)nc(C)nc21 | 7.5% | 15.7% | . | . | 27.2% | 5.9%
O=C(Nc1cccc(Oc2ccc3c(c2)C(=O)NC3=O)c1)c1ccco1 | 25.1µM* | . | 1.8% | ? | 15.4% | -28.4%
COc1ccc(-c2nn(-c3ccccc3)cc2C(=O)O)cc1 | -9.3% | 1.4% | 1.2% | . | 3.5% | .
COc1ccc(Cl)cc1C(=O)Nc1ccc(NC(=O)c2ccco2)cc1 | 183.6% | 19.9% | 1.6% | . | -1.9% | -27.1%
COc1ccc(CNc2ncnc3ccc(-c4ccccc4CN(C)C)cc23)c(OC)c1 | -17.0% | ? | -0.1%[2.29 µM] | . | -31.5% | -1.8%
COc1ccc(NCc2nnc(SCC(=O)Nc3cc(C(F)(F)F)ccc3Cl)o2)cc1 | 20µM* | -16.5% | -17.9% | >57 | -7.3% | -14.5%
COc1ccc(Oc2ncc3nc(-c4ccc(Cl)cc4)c(=O)n(C[C@H]4CCCO4)c3n2)cc1 | -9.1% | -2.7% | 1.6%[11.4 µM] | . | 2.4% | -6.1%
OCC1OC(C#Cc2ccccc2)C=CC1O (stereo not given) | . | -1.7%[11.4 µM] | . | . | -3.8%[11.4 µM] | 36.4%[11.5 µM]
Cn1c(C(=O)N2CCCC(C(=O)NCc3cccs3)C2)cc2sccc21 (stereo not given) | 2.8% | 25.1µM* | -1.6% | >57 | 4.3% | ?
NC(=O)NC(=O)Nc1ccccc1Cl | 3.9% | 0.7% | -3.3% | >57 | 12.9% | -7.4%
N[C@@H](C(=O)O)c1cc(O)ccc1Cl | ? | 4.0% | 0.6% | . | 14.3% | 11.0%
N#CCCN1CCN(C(=S)c2ccc(-c3cc(Cl)ccc3Cl)o2)CC1 | 2.51µM* | ? | -7.7% | >57 | ? | -5.0%
Cc1noc(C)c1C(=O)N1CCC2(CC1)CCN(C(c1ccccc1)c1ccccc1)CC2 | 4.1% | 31.6µM* | 0.5%[11.4 µM] | . | 22.4% | -0.2%
COc1ccc(CNc2ccnc(-c3ccccc3C(F)(F)F)n2)c(OC)c1 | -1.0% | ? | 0.5%[2.29 µM] | . | 7.94µM* | -9.4%
N#Cc1nc(COc2ccccc2F)oc1NCCc1ccccc1 | -4.2% | ? | -6.1% | i | ? | -13.2%
CC(=O)N1CCC2(CCCN(C(c3ccccc3)c3ccccc3)C2)CC1 | 20.7% | ? | 0.4%[11.4 µM] | . | 15.8µM* | 14.0%
O=C(Nc1ccccc1)N1CCCC2(CCNCC2)C1 | -2.0% | -2.5% | -0.3%[11.4 µM] | . | 12.4% | -4.8%
O=C(c1ccccc1)N(Cc1ccccc1)c1ccccn1 | 3.2%[11.4 µM] | 3.98µM* | 2.4% | . | 20.6%[11.4 µM] | -11.4%
CNc1nc(-c2c(C)noc2C)nc2ccccc12 | -5.8% | 7.1% | -1.3%[2.29 µM] | . | -9.2% | -17.7%
NC(=O)c1ccccc1-c1nc(-c2ccccc2)no1 | 3.4% | -2.6% | -27.3% | . | -2.7% | -1.8%
